According to PubChem BioAssay AID504467 (National Center for Advancing Translational Sciences (NCATS), 2011):
Screen size: about 330,000 compounds; about 7,700 (2.3%) were called active. Another 26% or so got no clear call; they are omitted. Calls come from the whole dose curve; as a rule, active = well fitted inhibition curve with a large enough effect; inconclusive = small, poorly fitted or top-dose-only effect, or effect the other way; inactive = flat fitted curve, though single readings scatter. The entries come from a sample that favours actives as a whole.

assay: qHTS screen for small molecules that inhibit ELG1-dependent DNA repair in human embryonic kidney (HEK293T) cells expressing luciferase-tagged ELG1; conditions: HEK293T ELG1-luciferase reporter, luminescence, 16 h, DNA damage induced by 5-fluorouridine; series mostly up to 46.1 µM; activity change, negative = inhibition: at the top concentration; note: nearly all actives have a fitted effect of over 55% in size
Source text: NIH Molecular Libraries Probe Production Network [MLPCN] NIH Chemical Genomics Center [NCGC] MLPCN Grant: 1 R03 MH092164-01 Assay Provider: Kyungjae Myung, NHGRI, NIH Keywords: MLPCN, qHTS, NCGC, genotoxicity, cancer Assay Overview: Cancer cells divide rapidly compared to normal cells in the body. During cell division, cancer cells need to duplicate their genome by DNA replication. The failure of genome duplication leads to cancer cells' death. Therefore, inhibitors of DNA replication could specifically kill cancer cells. Based on this concept, many chemotherapeutic agents were developed and have been used to treat cancer patients. However, there are a limited number of agents available in the clinical setting, and some of those that do exist have low efficacy and severe side effects. Therefore, if we can find the compounds that effectively block DNA replication either by directly damaging DNA or by inhibiting other cellular mechanisms, the options for cancer treatment will be broadened. With this in mind, we developed a quantitative high-throughput ELG1-luciferase reporter gene assay. Small molecules that specifically block ELG1 function in response to DNA damage can be identified by monitoring the suppression of luciferase activity. Since ELG1 defines a pathway for repairing DNA damage, agents blocking ELG1 function can be used to sensitize cancer cells to chemotherapeutic agents whose mechanism of action involves the induction of DNA damage.
Assay Protocol Summary: For genotoxicity screening, 2,000 cells in 4 uL/well were dispensed into white, solid-bottom 1536-well plates using a solenoid-based dispenser. Following transfer of 1 uL 5-Fluorouridine and 23 nL compound or DMSO vehicle by a pin tool, the plates were incubated 16 hr at 37 °C and 5% CO2. 5 ul ONE-Glo (Promega) was then added to each plate and following a 30 min incubation at room temperature, luciferase activity was quantified on a ViewLux CCD-based plate reader.
% is set by controls: 0 for no effect and ±100 for the full control effect; potency is the fitted concentration of half-maximal effect.

Row | Compound | activity change, negative = inhibition | Potency
1 | Cc1cccc(NC(=O)c2cccc(S(=O)(=O)N3CCCC3)c2)n1 | -4.45% (inactive) | 
2 | Cc1ccc(-n2c(SCC(=O)NCCC3=CCCCC3)nc3n[nH]c(C)c3c2=N)cc1Cl | 3.77% (inactive) | 
3 | CCOc1ccc(CCNC(=O)COC(=O)c2c(OC)cccc2OC)cc1OCC | -5.36% (inactive) | 
4 | CCN(CC)S(=O)(=O)c1ccc2[nH]cc(C(=O)NCCc3ccccc3)c(=O)c2c1 |  | 5.8 µM (active)
5 | Cc1ccc(C(=O)CN2C(=O)NC3(CCc4ccccc43)C2=O)c(C)c1 (stereo not drawn) | 17.4% (inactive) | 
6 | O=C(N[C@H]1C/C=C\C(c2ccc(F)cc2)N(Cc2ccccc2)C(=O)C1)OCC1c2ccccc2-c2ccccc21 (stereo partly drawn) | -10.5% (inactive) | 
7 | Cc1ccc(S(=O)(=O)NC[C@H]2O[C@@H](n3cnc4c(N)ncnc43)[C@H](O)[C@@H]2O)s1 | 1.49% (inactive) | 
8 | O=C(CN1CCN(c2ccccn2)CC1)Nc1ccc(Br)cc1 | 4.68% (inactive) | 
9 | CCN(CC)C(=O)[C@H]1C[C@H](CC(=O)NCC23CC4CC(CC(C4)C2)C3)C(=O)N2CCc3c([nH]c4cc(CCC(=O)N(C)C)ccc34)[C@]12C | -9.18% (inactive) | 
10 | COc1cc(OC)cc(-c2c(-c3cccs3)c3cc(-c4ccc(OC)cc4F)ccc3n2C)c1 | 2.8% (inactive) | 
11 | CC(=O)NCc1ccc(-c2csc(NC(=O)CCCc3nc4ccccc4c(=O)[nH]3)n2)cc1 | -16.2% (inactive) | 
12 | O=C(CSc1nnc(COc2ccc(Cl)cc2)n1Cc1ccco1)N1CCNC1=O | -1.34% (inactive) | 
13 | CCC(C)(C)n1nnnc1C(c1cccs1)N1CCN(c2nc3ccccc3s2)CC1 (stereo not drawn) |  | 20.6 µM (active)
14 | CN(C)c1ccc(C2N(C)C(=O)c3ccccc3N2C)cc1 (stereo not drawn) | 1.38% (inactive) | 
15 | Cc1ccc(NC(=O)CCCNC(=O)c2ccc(Cl)cc2)cc1S(=O)(=O)N1CCOCC1 | -8.87% (inactive) | 
16 | CCc1cccc(NC(=O)CCCN2C(=O)C(c3ccccc3)Oc3cccnc32)c1 (stereo not drawn) | -11.3% (inactive) | 
17 | COc1cc(OC)cc(-c2c(-c3ccc(F)cc3)c3cc(-c4ccc5cc[nH]c5c4)ccc3n2C)c1 | 27.6% (inactive) | 
18 | Cc1ccc(Oc2nc(-c3ccccn3)nc3ccccc23)cc1 |  | 18.3 µM (active)
19 | Cc1ccc(OCC(=O)Nc2ccccc2C(=O)NC2CC2)cc1 | 4.58% (inactive) | 
20 | COc1ccc(C(=O)N2CCCCC2C(=O)Nc2ccc(-n3nc(C)cc3C)cc2)o1 (stereo not drawn) | -6.88% (inactive) | 
21 | COc1ccc(-c2c(-c3cc(OC)cc(OC)c3)n(C)c3ccc(-c4ccn[nH]4)cc23)cc1 |  | 6.51 µM (active)
22 | COc1ccc(-c2oc3ncnc(NCCCO)c3c2-c2ccc(OC)cc2)cc1 |  | 18.3 µM (active)
23 | COc1ccc(-c2c(C)cc3oc(=O)cc(-c4ccccc4)c3c2C)cc1OC | -11.1% (inactive) | 
24 | Cc1ccc(/C=N/NC(=O)c2cc3ccccc3cc2O)o1 | 14.5% (inactive) | 

Row | Compound | activity change, negative = inhibition | Potency
25 | COC(=O)[C@]1(C)N[C@H](CN(C)C(=O)c2ccc(C(C)(C)C)cc2)[C@@H]2C(=O)N(C)C(=O)[C@@H]21 | 9.59% (inactive) | 
26 | COc1ccc(-c2cc(C(=O)NCCCN3CCCC3=O)c3ccccc3n2)cc1OC |  | 20.6 µM (active)
27 | O=C(CCN1C(=O)[C@@H]2Cc3ccccc3CN2C1=O)NCCc1ccccc1 | -2.64% (inactive) | 
28 | O=C(O)c1cnn2c(C(F)(F)F)cc(-c3ccccc3)nc12 | 11.5% (inactive) | 
29 | CCCCC(C(=O)OCC(=O)c1ccc(OC)cc1)N1C(=O)c2ccccc2C1=O (stereo not drawn) | -24% (inactive) | 
30 | O=C(NC(=S)Nc1ccc(S(=O)(=O)N2CCOCC2)cc1)c1ccccc1[N+](=O)[O-] | 5.03% (inactive) | 
31 | COC(=O)c1cnc(Nc2cc(C)ccc2OC)c2ccccc12 | -1.92% (inactive) | 
32 | Cc1cccc(OCC(O)CN2CCN(S(=O)(=O)c3ccc(C)cc3C)CC2)c1 (stereo not drawn) |  | 11.6 µM (active)
33 | Cc1ccc(-c2ccc(=O)n(Cc3ccc(F)cc3Cl)n2)cc1 | -0.564% (inactive) | 
34 | Cn1c(=O)c2c(nc(NCCNC(=O)c3ccco3)n2Cc2ccccc2F)n(C)c1=O | -4.05% (inactive) | 
35 | Cc1ccc(S(=O)(=O)Nc2ccc(F)c(S(=O)(=O)N3CCOCC3)c2)cc1 | -19.8% (inactive) | 
36 | O=C(CCl)Nc1cccc(CP(=O)(c2ccccc2)c2ccccc2)c1 |  | 14.6 µM (active)
37 | CN(CC1CCCO1)S(=O)(=O)c1ccc(C(=O)Nc2ccc(F)cc2)cc1 (stereo not drawn) |  | 4.11 µM (active)
38 | CCCCNC(=O)N(O)C1N(/N=C/c2ccccc2O)C(=S)SC1(C)C (stereo not drawn) | -3.57% (inactive) | 
39 | CCOc1ccc(CC(=O)NC2CCN(Cc3ccccc3)CC2)cc1 | -9.53% (inactive) | 
40 | Cc1cc(C)c2nc(N(CCN(C)C)C(=O)/C=C/c3cccs3)sc2c1 | -3.07% (inactive) | 
41 | Fc1ccc(/C=N/n2c(COc3ccccc3)n[nH]c2=S)cc1 | -4.36% (inactive) | 
42 | CN(C)c1ccnc2sc3c(=O)n(Cc4ccccc4)cnc3c12 |  | 4.61 µM (active)
43 | Cc1ccc(CC(=O)N(C)CC(=O)N(CC(C)C)c2c(N)n(CC(C)C)c(=O)[nH]c2=O)cc1C | 5.07% (inactive) | 
44 | O=C(Cn1ccc2cc(S(=O)(=O)N3CCCC3)ccc21)NCc1ccccc1 | 14.6% (inactive) | 
45 | CCN([C@H](CO)C(C)C)S(=O)(=O)c1ccccc1Br | 5.25% (inactive) | 
46 | COc1ccc(/C(C)=N/NC(=O)CCC(=O)Nc2ccc(Cl)cc2Cl)c(OC)c1 | -20.7% (inactive) | 
47 | COc1cc(OC)cc(C(=O)NNC(=O)Cc2cccs2)c1 | 19% (inactive) | 
48 | COc1ccc(NC(=S)NCc2cccs2)c(OC)c1 | 0.402% (inactive) | 
